This is an account of results in PubChem BioAssay (NCI).

A short description of assay [1]: NCI Yeast Anticancer Drug Screen. Data for the rad50 strain (AID 155).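 Note: 0% = growth of vehicle-only cultures of the same strain.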 The settings on record: S. cerevisiae rad50 strain growth inhibition; at 50.0 µM; hits give high values. A digest of the protocol:
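Readout: growth inhibition relative to vehicle-treated cultures. Compound exposure was carried out in a genetically defined yeast strain deficient in DNA damage repair.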

A short description of assay [2]: NCI Yeast Anticancer Drug Screen. Data for the mec2-1 strain (AID 157). The settings on record: S. cerevisiae mec2-1 strain, at 50.0 µM, hits give high values. In outline: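 Using mec2-1 yeast: add compound, measure growth, express inhibition versus vehicle-treated cultures.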
Assay [3] in a line: NCI Yeast Anticancer Drug Screen. Data for the sgs1 mgt1 strain (AID 161).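 Note: 0% = growth of cultures given vehicle only.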 The settings on record: S. cerevisiae sgs1 mgt1 strain, at 50.0 µM, hits give high values. In outline: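 Compounds are added to genetically altered yeast, and growth is compared with cultures given vehicle alone to give percent inhibition.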
Assay [4] in a line: NCI Yeast Anticancer Drug Screen. Data for the cln2 rad14 strain (AID 165).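 Note: 0% = growth equal to vehicle treated cultures.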 The following applies: S. cerevisiae cln2 rad14 strain, at 50.0 µM, hits give high values. A digest of the protocol:
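Yeast strain cln2 rad14, bearing defects in cell cycle control and DNA repair, serves as the test system; values reflect growth inhibition compared with vehicle.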

A short description of assay [5]: NCI Yeast Anticancer Drug Screen. Data for the bub3 strain (AID 167). The settings on record: S. cerevisiae bub3 mutant strain, at 50.0 µM, hits give high values. A digest of the protocol: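 Readout: yeast growth inhibition, expressed relative to vehicle-only wells. The test organism is a mutant strain from a panel with lesions in DNA repair or checkpoint genes.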

Assay [6] can be described thus: NCI Yeast Anticancer Drug Screen. Data for the mlh1 rad18 strain (AID 175). The following applies: S. cerevisiae mlh1 rad18 strain growth inhibition; at 50.0 µM; hits give high values. In outline:
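Steps: expose repair-defective yeast to compound; measure growth; express inhibition against vehicle-treated controls.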

The structures appear in SMILES notation. Where “and” joins values, the source holds several entries; their conditions need not be identical. Equal values may be shown once. About 79,000 compounds went through this panel and 15% of them were active in at least one assay; those are over-represented in the sample as a whole. Unmarked numbers belong to inactive results. Calls of active or inactive are those of the source. Cut-off read from the data, not from the text of the source: active = growth inhibition above about 70%; inactive = the rest.

Take `CCOP(=O)(CSCCC1(C)NC(=O)NC1=O)OCC` (stereo unspecified): the growth inhibition in assay [1] is 8.6%; in assay [2] it was -9.7%; in assay [3] it was 23.9%; in assay [4], 2.65%; in assay [5], 7.2%; in assay [6], 7.45%.

Take `COc1cccc(C2(C#N)CCN(C)CC2)c1`: the growth inhibition in assay [1] was 28.1%; in assay [2], 23.1%; in assay [3], 22.7%; in assay [4], -7.45%; in assay [5], 12.7%; in assay [6], 62.5%.

For `COCCCNP(=O)(OC(C)C)OC(C)C`, the growth inhibition in assay [1] is 0.75%; in assay [2] it was 0.85%; in assay [3], 8.6%; in assay [4], 5.8%; in assay [5], 9.2%; in assay [6], 14.8%.

Consider `CC(Cl)C(=O)OC(C)C(=O)O` (stereo unspecified), for which the growth inhibition in assay [1] was 12.1%; in assay [2], 17.1%; in assay [3] it was 12.5%; in assay [4], 8%; in assay [5] it was -2.7%; in assay [6] it was 3.4%.

In the case of `C=CC(=O)OCCN(C)C`, the growth inhibition is 1.5% in assay [1]; -4.65% in assay [2]; -4.4% in assay [3]; -0.25% in assay [4]; 2.1% in assay [5]; 1.65% in assay [6].

On to `Nc1c(S(=O)(=O)O)cc(Nc2ccc(S(=O)(=O)O)c(Nc3nc(Cl)nc(Cl)n3)c2)c2c1C(=O)c1ccccc1C2=O`, for which the growth inhibition in assay [1] was -14.3%; in assay [2], -31.8%; in assay [3] it was -27.4%; in assay [4], -14.3%; in assay [5], -32.7%; in assay [6] it was -37.9%.

In the case of `C=CC(C)(C)C12CC3C(=O)N/C(=C\c4cnc[nH]4)C(=O)N3C1Nc1ccccc12` (stereo unspecified), the growth inhibition in assay [1] is -33.4%; in assay [2] it was -11%; in assay [3] it was 8.15%; in assay [4], 1.45%; in assay [5], -6.3%; in assay [6], -14.8%.

Consider `Clc1cc[c]([Sn]([Cl])([c]2ccc(Cl)cc2)[c]2ccc(Cl)cc2)cc1`, for which the growth inhibition is 98.5% (active) in assay [1]; 98.5% (active) in assay [2]; 98.8% (active) in assay [3]; 97.7% (active) in assay [4]; 97.5% (active) in assay [5]; 98.3% (active) in assay [6].

With `CC(=O)OC[C@]12C[C@H](OC(=O)CC(C)C)C(C)=C[C@H]1O[C@@H]1[C@H](O)[C@@H](O)[C@@]2(C)[C@@]12CO2`, the growth inhibition in assay [1] was 83.2% (active); in assay [2], 83% (active); in assay [3], 83.3% (active); in assay [4], 87.7% (active); in assay [5], 81.9% (active); in assay [6], 84.8% (active).

Regarding `Cc1cc(N(CCCl)CCCl)ccc1C=Nc1ccccc1C(=O)O`, the growth inhibition in assay [1] is 27.4%; in assay [2], 3.9%; in assay [3], 28.4%; in assay [4] it was 16.1%; in assay [5], 2.65%; in assay [6], 29.1%.

As for `CNC(C)C(O)c1ccccc1` (stereo unspecified), the growth inhibition in assay [1] was 15.3% and 4.1%; in assay [2], -14.3% and -2.1%; in assay [3], 7.45% and -21.6%; in assay [4] it was 14.9% and 10.5%; in assay [5] it was 10% and -5.85%; in assay [6] it was 13.3% and 8.9%.

On to `CCN(CC)C(=S)SC1C(=O)NC(=O)NC1=O`, for which the growth inhibition in assay [1] was 23.3%; in assay [2], -15.4%; in assay [3], 20.1%; in assay [4], 20.6%; in assay [5], 1.9%; in assay [6], 16.1%.

For the molecule `Cc1ccc(CI)cc1`, the growth inhibition in assay [1] was -2.15%; in assay [2], -6.7%; in assay [3] it was -22.9%; in assay [4] it was 18.9%; in assay [5], 20.1%; in assay [6], 19.5%.

Regarding `CC1(C)OC(C=O)C2CC(=O)c3c(O)cccc3C2(C)O1` (stereo unspecified), the growth inhibition in assay [1] is 33.4%; in assay [2], -1.45%; in assay [3] it was 12.9%; in assay [4], -4.15%; in assay [5], 11.9%; in assay [6], 0.35%.

Regarding `CC(=O)OC1CC(OC2C(O)CC(OC3C(O)CC(OC4CCC5(C)C(CCC6C5CC(O)C5(C)C(C7=CC(=O)OC7)CCC65O)C4)OC3C)OC2C)OC(C)C1OC1OC(CO)C(O)C(O)C1O` (stereo unspecified), the growth inhibition in assay [1] is 6.05%; in assay [2] it was -15.4%; in assay [3], -25.1%; in assay [4], 5%; in assay [5] it was 5.7%; in assay [6], 10.6%.

For `O=C(O)c1ccccc1S`, the growth inhibition in assay [1] is 7.1% and 0.05%; in assay [2] it was -7.6% and -15.2%; in assay [3], 9.95% and -8.35%; in assay [4], 18.9% and -22.2%; in assay [5], -1.75% and 5.25%; in assay [6], 2.75% and 11.5%.

Turning to `Cc1cc(Cl)ccc1OC(C)C(=O)O` (stereo unspecified), the growth inhibition in assay [1] was -2.05%; in assay [2], -15.2%; in assay [3] it was 0%; in assay [4] it was 15.3%; in assay [5] it was -12.7%; in assay [6], -7.55%.

For the molecule `CC(O)CN(CCN(CC(C)O)CC(C)O)CC(C)O.O=[N+]([O-])O.[Cu+2]` (stereo unspecified), the growth inhibition in assay [1] is 6.05%; in assay [2], -54%; in assay [3], -27.2%; in assay [4], -35.6%; in assay [5], -29.6%; in assay [6] it was 5.15%.

As to `CC(=O)[O-].CC(=O)[O-].CC(=O)[O-].CC(=O)[O-].[Mo+2].[Mo+2]`, the growth inhibition was -6.5% in assay [1]; 2.1% in assay [2]; 0.1% in assay [3]; 3.25% in assay [4]; 1.85% in assay [5]; 5.6% in assay [6].

With `NC(Cc1cccc(F)c1)c1nn[nH]n1` (stereo unspecified), the growth inhibition in assay [1] was -7.6%; in assay [2], 2.35%; in assay [3], -0.1%; in assay [4], -22.8%; in assay [5] it was 1.65%; in assay [6] it was -0.7%.

As to `CC1=CC(C(=O)O)P(C)(=O)C1` (stereo unspecified), the growth inhibition was -0.9% in assay [1]; -18.2% in assay [2]; -12.3% in assay [3]; -11.6% in assay [4]; 0.4% in assay [5]; -10.3% in assay [6].

`CC1NC1c1ccccc1` (stereo unspecified): the growth inhibition in assay [1] is -13.6%; in assay [2] it was -29.3%; in assay [3], -6.85%; in assay [4], -20.4%; in assay [5] it was -11.8%; in assay [6], -19.4%.

For the molecule `C[Si](C)(C)C#CC#C[Si](C)(C)C.[Ni].[Ni].[Ni].[Ni].[c-]1[c-][c-][cH-][c-]1.[c-]1[c-][c-][cH-][c-]1.[c-]1[c-][c-][cH-][c-]1.[c-]1[c-][c-][cH-][c-]1`, the growth inhibition in assay [1] is 11.7%; in assay [2], 5.5%; in assay [3] it was -5.05%; in assay [4], 9.2%; in assay [5] it was -2.85%; in assay [6], -5.85%.

Take `CCC[As](=O)(O)CC(C)C`: the growth inhibition in assay [1] was 3.2%; in assay [2], -2.8%; in assay [3], -4.9%; in assay [4], 13.2%; in assay [5], -0.4%; in assay [6], -3.75%.

`Nc1ccc(Cl)c(C(F)(F)F)c1`: the growth inhibition in assay [1] is 0.85%; in assay [2] it was -16.6%; in assay [3], -12.1%; in assay [4], -18.4%; in assay [5], -1%; in assay [6], 2.6%.

For the molecule `c1ccc2c(c1)sc1sc3c([n+]12)CCCC3`, the growth inhibition was 6.25% in assay [1]; -8.75% in assay [2]; -5.3% in assay [3]; -2.4% in assay [4]; -4.5% in assay [5]; -20.2% in assay [6].

`N#Cc1ccc(NN=O)cc1`: the growth inhibition in assay [1] is 15.9%; in assay [2] it was -3.15%; in assay [3], 10.4%; in assay [4] it was -0.2%; in assay [5], 25%; in assay [6], 28.1%.

As for `CC1(C)N=C(N)N=C(N)N1c1ccc(CCc2cccc(Cl)c2S(=O)(=O)F)c(Cl)c1`, the growth inhibition in assay [1] was 99.5% (active); in assay [2] it was 99.7% (active); in assay [3] it was 99.7% (active); in assay [4] it was 99.3% (active); in assay [5], 99% (active); in assay [6] it was 99.5% (active).

Consider `C1CCC2[N-]CCCC2C1.C1CCC2[N-]CCCC2C1.O=[N+]([O-])O.O=[N+]([O-])O.[Cu+2]` (stereo unspecified), for which the growth inhibition in assay [1] is 21.6%; in assay [2], 21.6%; in assay [3], 15.2%; in assay [4], -19.2%; in assay [5], -4.35%; in assay [6] it was 25.1%.

`ClCCN(CCCl)c1ccc(CCN2CCOCC2)cc1`: the growth inhibition in assay [1] was 46.2%; in assay [2], 15.9%; in assay [3] it was 19.5%; in assay [4], 37.4%; in assay [5], -0.1%; in assay [6] it was 9.3%.

Turning to `CCc1ccccc1C(C(=O)NC1CN2CCC1CC2)c1ccsc1` (stereo unspecified), the growth inhibition in assay [1] was -10%; in assay [2], -28.8%; in assay [3], -43.3%; in assay [4], -21.2%; in assay [5] it was 8.05%; in assay [6] it was -23.1%.

Take `CNCC(=O)c1ccc(O)c(O)c1`: the growth inhibition is 2.4% in assay [1]; -10.1% in assay [2]; -30.6% in assay [3]; -9.35% in assay [4]; -38.9% in assay [5]; -6.75% in assay [6].

As to `C1CN2CN3CCN(CN1C3)C2`, the growth inhibition was 13.1% in assay [1]; 12.2% in assay [2]; 20.9% in assay [3]; 33.2% in assay [4]; 10.2% in assay [5]; 13.8% in assay [6].

For the molecule `Cc1nn(C)pc1P(C)(=S)n1nc(N(C)C)np1` (stereo unspecified), the growth inhibition in assay [1] was -2.65%; in assay [2], -19.1%; in assay [3] it was 0.65%; in assay [4], 0.2%; in assay [5], -7.55%; in assay [6], -7.75%.

For the molecule `O=C(O)c1ccc(I)cc1.[Ni]`, the growth inhibition in assay [1] is 82.8% (active); in assay [2] it was 5.7%; in assay [3], 57.1%; in assay [4] it was 8.85%; in assay [5], 85% (active); in assay [6], 30%.

As for `OCC12COCN1COC2`, the growth inhibition in assay [1] is 8.4%; in assay [2], -15.9%; in assay [3], -23.6%; in assay [4] it was -14%; in assay [5], -0.4%; in assay [6] it was -31.9%.
